Screening results (PubChem BioAssay)
Sampled rows, rich in hits. Any-hit rate of the full collection: about 6.6%.
Bead autofluor = compound fluorescence in toxin protease inhibitor counterscreen; compound autofluorescence counterscreen, microsphere flow cytometry; active compounds read high; fluorescence intensity (concentration not given with the values); actives 3.1% (n = 360,000); AID 624483; in the data active = fluorescence intensity above about 16000; inconclusive = no clear call, values can overlap the other calls
GDH-TPI inh = counter-screen for M. tuberculosis FBA inhibitors: GDH-TPI coupled enzymes | GDH-TPI coupled enzyme counterscreen, NADH absorbance | inhibition, % at 4.8 µM | actives 1.2% (n = 360,000) | AID 588335; in the data active = inhibition above about 30%;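 note: 0% = DMSO wells and 100% = wells lacking the enzyme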
BoNT-A LC inh2 = BoNT A light chain protease inhibition; inhibition, % at 10 µM; AID 588499; multiplex microsphere protease substrate cleavage, flow cytometry; actives 0.17% (n = 360,000); note: plate controls were buffer without enzyme for full effect and enzyme alone for no effect
BoNT F protease = inhibitors of Botulinum neurotoxin F light chain protease | actives 0.22% (n = 360,000) | inhibition, % at 10 µM | Multiplex microsphere protease cleavage assay, flow cytometry | AID 588497; in the data active = inhibition above about 35%, passing the limit was not always enough; inconclusive = no clear call, values can overlap the other calls; note: plate controls were buffer without enzyme for full effect and enzyme alone for no effect
FBA Mtb inh = inhibitors of M. tuberculosis fructose-bisphosphate aldolase; purified M. tuberculosis FBA, fluorescence read-out; inhibition, % at 1 µM; actives 2.3% (n = 360,000); in the data active = inhibition above about 27%;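 note: 0% = vehicle and 100% = reference inhibitor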
Target sequence (P9WQA3 whole entry, looked up): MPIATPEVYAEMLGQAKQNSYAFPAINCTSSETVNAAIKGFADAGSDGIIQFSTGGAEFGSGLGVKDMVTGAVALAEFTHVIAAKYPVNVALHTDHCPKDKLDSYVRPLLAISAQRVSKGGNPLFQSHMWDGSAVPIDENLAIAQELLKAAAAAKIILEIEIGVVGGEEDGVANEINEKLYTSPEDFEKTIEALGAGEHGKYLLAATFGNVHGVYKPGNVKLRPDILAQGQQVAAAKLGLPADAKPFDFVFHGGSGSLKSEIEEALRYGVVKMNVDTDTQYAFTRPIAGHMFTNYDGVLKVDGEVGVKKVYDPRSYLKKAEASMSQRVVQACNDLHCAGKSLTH
Anthrax LF inh2 = inhibitors of Bacillus anthracis lethal factor protease | P15917 | actives 0.12% (n = 360,000) | inhibition, % at 10 µM | multiplex microsphere protease cleavage assay, LF | AID 588501; note: plate controls were buffer without enzyme for full effect and enzyme alone for no effect
* = called active by the depositor; ? = inconclusive; . = no result shown; + = active, no number. Cut-off read from the data, not from the text of the source, unless noted: active = inhibition above about 30%; inconclusive = no clear call, values can overlap the other calls; inactive = below that.

SMILES	Bead autofluor	GDH-TPI inh	BoNT-A LC inh2	BoNT F protease	FBA Mtb inh	Anthrax LF inh2
CCN(Cc1ccccc1)C(=O)C1CCN(Cc2ccc(OC)c(OC)c2OC)CC1	22911*	11	?	-1	-2	1
O=C(C1CC(c2ccc(F)cc2)=NO1)N1CCCCC1 (stereo not drawn)	22237*	-9	0	1	1	-1
C=CCSc1ncccc1C(=O)O	23263*	-9	-3	-5	-2	-3
C=C1CC(COc2ccc3c(C)c(Cl)c(=O)oc3c2)(c2ccccc2)OC1=O (stereo not drawn)	2973	19	0	-2	121*	0
CC(NC(=O)c1ccccc1)C(=O)OCC(=O)c1c(N)n(C)c(=O)n(C)c1=O (stereo not drawn)	.	-2	.	.	-2	.
COc1ccc(/C=C2\SC(=S)N(Cc3cccnc3)C2=O)cc1C	2712	-6	38*	12	2	20
CCOc1ccc(S(=O)(=O)N2CCC(C(=O)NC3CC3)CC2)cc1Cl	5486	-5	1	7	-5	-1
CC(C)CN1CCC(=O)N([C@H](COc2ccccc2)c2ccccc2)CC1	3465	-11	0	0	0	1
CC(C)N(C(=O)CSc1nnc(-c2ccc3c(c2)OCO3)n1C)C(C)C	4192	-5	0	2	-5	-5
COc1cc2ccccc2cc1C(=O)N1CCN(C(C)=O)CC1	4418	6	-1	-9	1	1
NC(=O)CSc1nnc(NC(=O)c2cccc(S(=O)(=O)N3CCCCC3)c2)s1	4817	14	-1	-2	3	-7
COc1ccc2[nH]c(=O)c(CN(CCO)C(=O)c3cccs3)cc2c1	22556*	7	1	2	8	0
Cn1c(=O)cc(SCC(=O)NCCN2CCN(c3ccccc3F)CC2)c2cc(Cl)ccc21	22129*	16	?	2	-1	2
CCCCn1c(SCC(=O)NCc2ccco2)nc2ccc(N3CCOCC3)cc2c1=O	22158*	-3	-7	-9	15	-2
Cc1nc2oc3c(NCc4ccccc4)ncnc3c2c2c1COC(C)(C)C2	9519	2	-3	-13	20	-10
O=C(Nc1cccc(C(=O)O)c1)/C(=C\C=C\c1ccccc1)NC(=O)c1ccccc1	4449	33*	0	-1	-7	3
Cc1ccc(C(=O)OCC(=O)Nc2c(C)nn(-c3ccccc3)c2C)c(O)c1	3772	15	1	12	5	0
COc1ccccc1NC(=O)c1cccs1	16647*	15	0	-3	-2	-2
COCC1CCCN(Cc2cn(-c3ccccc3)nc2-c2ccc3c(c2)OCO3)C1 (stereo not drawn)	3933	-6	0	5	5	0
COc1cc2cc(C(=O)NCCc3ccccc3)[nH]c2cc1OC	3694	3	-1	1	160*	0
O=C(NCCCO)NC12CC3CC(CC(C3)C1)C2	19797*	-4	3	5	-2	-1
CCOC(=O)c1c(-c2ccccc2)oc2ccc(OCC(=O)NNC(=O)CCC(=O)O)cc12	3659	8	-2	10	122*	-5
COC(=O)[C@@H](Cc1c[nH]c2ccccc12)NC(=O)c1ccc2c(c1)OCO2	4034	0	-2	?	-5	19
CCC(C)(C(=O)Nc1ccc(OC)cc1)N(C)C(=O)Cn1nnnc1N (stereo not drawn)	6266	11	-1	-6	3	-3
C=CCSc1nnc(NC(=O)C2CC(=O)N(Cc3ccc(C)cc3)C2)s1 (stereo not drawn)	4069	1	-2	-15	3	-4
SMILES	Bead autofluor	GDH-TPI inh	BoNT-A LC inh2	BoNT F protease	FBA Mtb inh	Anthrax LF inh2
CCN(CC)CCCNC(=O)C1CCN(C(=O)c2oc3cc4sc(N(C)C)nc4cc3c2C)CC1	4308	22	2	5	11	-2
CC(=O)N1CCN(c2ccc(NC(=O)c3ccc4c(c3)OCCO4)cc2Cl)CC1	3713	-1	-1	0	-4	-4
CC(C)(C)C(=O)OCc1cn(-c2ccccc2)nn1	9925	18	0	-1	0	2
C=CCN1CC(=O)N2C(c3ccccc3)c3[nH]c4ccccc4c3C[C@H]2C1=O (stereo partly drawn)	3964	-9	0	1	-1	16
Cc1nc2ccccc2c(=O)n1NC(=O)C1CC1	4327	-1	0	-3	-1	2
O=c1ncn(-c2ccccc2F)c2ncccc12	21215*	6	4	4	-1	1
Cc1ccc(-n2c(N)c(C(=O)Nc3ccccc3F)sc2=S)cc1C	4527	33*	0	-6	0	0
CC(=NO)C1(C)CC=CCC1CO (stereo not drawn)	4051	4	0	2	4	-3
COc1cc2c(cc1OC)C(C)N(C(=O)Nc1ccc(F)cc1)CC2 (stereo not drawn)	3556	-10	0	-3	0	1
COc1ccc(N=Cc2ccc(N(CCC#N)CCC#N)cc2)cc1	4960	49*	-1	6	-3	-6
CC12CCC(C(=O)C1)C1(C)CCCC(=O)C21 (stereo not drawn)	2996	4	1	6	1	-4
CCNC(=O)c1cc2c(=O)n3cccc(C)c3nc2n(CCc2ccccc2)c1=N	2617	9	2	10	+	1
O=C(Nc1nnc(S(=O)(=O)N2CCCC2)s1)c1cccc([N+](=O)[O-])c1	5566	39*	-2	-7	3	3
CC(C)CNC(=O)C(=O)NNC(=O)C1CCCCC1	21511*	-3	-5	-3	2	0
CCCCC1=CC2=CC(=O)C(C)(OC(=O)CC)C(=O)C2=CN1CCc1ccc(Br)cc1 (stereo not drawn)	3640	12	2	-25	0	-1
O=C1CCCCC1C(=O)c1cn(-c2ccc(Cl)c(Cl)c2)nn1 (stereo not drawn)	3781	-1	0	3	7	-1
CCC(C)NC(=O)c1ccccc1NC(=O)CN(c1ccc(OC)cc1)S(C)(=O)=O (stereo not drawn)	23469*	4	0	-1	5	0
O=C(OCCNC(=O)c1ccc2ccccc2n1)c1ccc(F)cc1	16884*	1	?	-5	-3	1
COc1ccc(CN(C(=O)CSc2nnc(-c3ccccc3C)o2)c2ccc(F)cc2)cc1	2721	-16	0	7	+	-1
Cc1ccc(C(=O)Nc2c(-c3cccs3)c(=O)c3ccccc3n2C)cc1	11204	17	1	-1	0	-2
COc1cc(/C=C/C(=O)Nc2ccc(C(C)=O)cc2)cc(OC)c1OC	2050	45*	1	-6	1	-2
